Experimental findings from PubChem BioAssay are described below.

Assay [1] relates to Wnt5a (protein binding on small-molecule microarray). The assay is described as follows: Wnt5a binders on small-molecule microarray, primary screen, biophysical, 635/667 nm fluorescence (AID 1142).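 Further: fluorescence read at 667 nm with signal to noise per printed feature.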 As to conditions: 635 nm fluorescence, higher = more signal.
Assay [2] in a line: cell viability in Huh7 cells, primary screen, cytotoxicity control for HCV replication inhibitor project, CellTiter-Glo luminescence, basal, 48 h (AID 1143).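 Further: Huh7 hepatoma cells carrying a hepatitis C replication reporter with no stimulus; test concentration not given here.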 As to conditions: Huh7 HCV replicon, higher = more signal, called active from +8 up or from −8 down.
The nature of assay [3]: P. aeruginosa biofilm formation inhibitors, primary screen, PAO1 strain, BacTiter-Glo luminescence, LB-PBS (AID 1144). As to conditions: 12 h, higher = more signal.
A short description of assay [4]: CREB reporter modulators without forskolin, primary screen, cell-based, PC12, CRE-LacZ reporter, unstimulated (AID 1145). As to conditions: no forskolin, luminescence, 4.5 h, higher = more signal, called active from +8 up or from −8 down.
A short description of assay [5]: CREB reporter modulators under forskolin, primary screen, cell-based, PC12, CRE-LacZ reporter, forskolin-stimulated (AID 1146).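 Further: PC12 cells with 6xCRE LacZ reporter stimulated by forskolin 10 µM; beta-galactosidase reporter signal reflecting CREB driven transcription.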 As to conditions: luminescence, 4.5 h, higher = more signal, called active from +8 up or from −8 down.
Assay [6] has as its target Streptavidin (Streptomyces avidinii) (UniProt P22629). The assay is described as follows: streptavidin binders on small-molecule microarray, primary screen, artefact control for SMM compound annotation, biophysical, 635/667 nm fluorescence (AID 1147).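 Further: signal reflects streptavidin binding to arrayed compounds as a control protein.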 As to conditions: streptavidin binding, higher = more signal.
Assay [7] in a line: small-molecule binders of probe aInhba, primary screen, biochemical, small-molecule microarray, 635/667 nm fluorescence (AID 1148).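 Further: score merges 667nm spot fluorescence with signal-to-noise for antibody binding to printed compounds.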 As to conditions: higher = more signal.
The target in assay [8] is Torsin-1A (Homo sapiens) (UniProt O14656). Put plainly: torsin A binders from cell lysate, primary screen, small-molecule microarray, wild-type, 635/667 nm (AID 1149). As to conditions: COS7 hTOR1A-WT lysate, 635 nm fluorescence, higher = more signal.
Chain of Torsin-1A (Homo sapiens) (O14656 whole entry, looked up): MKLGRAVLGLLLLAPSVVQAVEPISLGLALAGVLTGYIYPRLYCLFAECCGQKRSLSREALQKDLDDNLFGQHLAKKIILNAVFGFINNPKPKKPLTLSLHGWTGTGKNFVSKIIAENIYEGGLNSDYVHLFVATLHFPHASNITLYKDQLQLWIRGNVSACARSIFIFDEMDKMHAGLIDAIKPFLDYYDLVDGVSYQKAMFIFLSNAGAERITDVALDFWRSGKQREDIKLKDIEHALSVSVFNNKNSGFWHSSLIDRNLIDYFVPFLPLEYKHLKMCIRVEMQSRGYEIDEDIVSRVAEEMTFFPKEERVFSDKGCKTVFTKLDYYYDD
Assay [9] shares this target. The assay is described as follows: small-molecule binders of mutant TOR1A in lysate, primary screen, cell lysate, small-molecule microarray, COS7 lysate, 635/667 nm fluorescence (AID 1150).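 Further: score pools 667 nm emission and signal to noise measuring lysate protein binding.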 As to conditions: COS7 hTOR1A mutant lysate, 635 nm fluorescence, higher = more signal.
Assay [10] concerns Sonic hedgehog protein (Shh). Put plainly: small-molecule binders of Shh protein, primary screen, biochemical, small-molecule microarray, 635/667 nm fluorescence (AID 1151).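 Further: Shh protein binding to compounds spotted on small-molecule microarray slides; score combines spot fluorescence intensity with signal-to-noise across triplicate slides.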 As to conditions: small-molecule microarray binding, 635 nm fluorescence; higher = more signal.
Assay [11] can be described thus: E. coli DRC41 culture turbidity changes, primary screen, E. coli filamentation inducer project, strain DRC41, OD650, 48 h (AID 1152).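 Further: E. coli MC1000 strain DRC41 lacking acrAB efflux pump and sulA.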 As to conditions: E. coli DRC41 (acrAB sulA), higher = more signal, called active from +8 up or from −8 down.
Assay [12] is described as follows: small-molecule binders of probe aLefty1, primary screen, biochemical, small-molecule microarray, 635/667 nm fluorescence (AID 1153).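 Further: score merges spot fluorescence with signal-to-noise ratio from the scanned slide images.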 As to conditions: higher = more signal.
A short description of assay [13]: PSAC antagonists in infected red cells, primary screen, cell-based, P. falciparum Indochina, OD700, 1 h (AID 1154). As to conditions: P. falciparum Indochina infected RBC osmotic lysis, higher = more signal, called active from +8 up or from −8 down.
A short description of assay [14]: PSAC antagonists in infected red cells, primary screen, cell-based, P. falciparum Indochina, OD700, 2 h (AID 1155).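 Further: lysis reports solute entry through the parasite surface anion channel PSAC; channel blockers reduce lysis of infected cells.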 As to conditions: P. falciparum Indochina infected erythrocytes, osmotic lysis OD700; higher = more signal, called active from +8 up or from −8 down.
Assay [15] in a line: osmotic lysis modulators in infected erythrocytes, primary screen, PSAC antagonist project, cell-based, P. falciparum Indochina, OD700, 3 h (AID 1156). As to conditions: higher = more signal, called active from +8 up or from −8 down.
Assay [16] can be described thus: PSAC antagonists in infected red cells, primary screen, cell-based, P. falciparum Indochina, OD700, 18 h (AID 1157). As to conditions: P. falciparum Indochina infected erythrocytes, osmotic lysis OD700, 18 h; higher = more signal, called active from +8 up or from −8 down.
A short description of assay [17]: modulators of S6 phosphorylation in cells, primary screen, cell-based, A549, cytoblot, luminescence, serum-stimulated (AID 1158).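 Further: serum-stimulated A549 lung adenocarcinoma cells; signal is phosphorylated S6 detected by cytoblot immunostaining with HRP secondary.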 As to conditions: A549 phospho-S6 cytoblot, 5 h, higher = more signal.
Assay [18] deals with NADPH oxidase 2 (Homo sapiens) (UniProt P04839). Put plainly: NOX2-dependent H2O2 signal modulators, primary screen, NOX inhibitor project, cell-based, HEK293-NOX2, PMA-stimulated, Amplex Red fluorescence (AID 1159). Further: test concentration not given here. As to conditions: 45 min, higher = more signal, called active from +8 up or from −8 down.
Chain of NADPH oxidase 2 (Homo sapiens) (P04839 whole entry, looked up): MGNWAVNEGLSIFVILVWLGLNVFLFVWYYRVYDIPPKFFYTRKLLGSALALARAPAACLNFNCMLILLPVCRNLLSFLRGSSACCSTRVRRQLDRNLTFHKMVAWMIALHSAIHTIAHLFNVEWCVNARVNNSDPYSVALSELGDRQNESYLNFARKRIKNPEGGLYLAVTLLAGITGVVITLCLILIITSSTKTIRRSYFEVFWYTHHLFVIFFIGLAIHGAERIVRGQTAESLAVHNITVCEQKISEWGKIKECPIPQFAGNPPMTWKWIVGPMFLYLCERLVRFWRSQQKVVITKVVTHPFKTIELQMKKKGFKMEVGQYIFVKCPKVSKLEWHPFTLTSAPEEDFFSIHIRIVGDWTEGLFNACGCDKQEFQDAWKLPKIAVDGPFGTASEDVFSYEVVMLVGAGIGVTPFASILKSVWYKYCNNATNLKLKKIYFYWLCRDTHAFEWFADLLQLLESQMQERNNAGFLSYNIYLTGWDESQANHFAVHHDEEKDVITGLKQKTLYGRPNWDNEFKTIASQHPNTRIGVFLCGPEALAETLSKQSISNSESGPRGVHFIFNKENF
Assay [19] concerns the target NADPH oxidase 4 (Homo sapiens) (UniProt Q9NPH5). The assay is described as follows: NOX4-dependent H2O2 signal modulators, primary screen, NOX inhibitor project, cell-based, HEK293-NOX4, tetracycline-induced, Amplex Red fluorescence (AID 1160). As to conditions: 45 min, higher = more signal, called active from +8 up or from −8 down.
The target of assay [20] is NADPH oxidase 5 (Homo sapiens) (UniProt Q96PH1). The assay is described as follows: NOX5-dependent H2O2 signal modulators, primary screen, NOX inhibitor project, cell-based, HEK293-NOX5, Amplex Red fluorescence (AID 1161). As to conditions: HEK293-NOX5, ionomycin, 45 min, higher = more signal.
Chain of NADPH oxidase 5 (Homo sapiens) (Q96PH1 whole entry, looked up): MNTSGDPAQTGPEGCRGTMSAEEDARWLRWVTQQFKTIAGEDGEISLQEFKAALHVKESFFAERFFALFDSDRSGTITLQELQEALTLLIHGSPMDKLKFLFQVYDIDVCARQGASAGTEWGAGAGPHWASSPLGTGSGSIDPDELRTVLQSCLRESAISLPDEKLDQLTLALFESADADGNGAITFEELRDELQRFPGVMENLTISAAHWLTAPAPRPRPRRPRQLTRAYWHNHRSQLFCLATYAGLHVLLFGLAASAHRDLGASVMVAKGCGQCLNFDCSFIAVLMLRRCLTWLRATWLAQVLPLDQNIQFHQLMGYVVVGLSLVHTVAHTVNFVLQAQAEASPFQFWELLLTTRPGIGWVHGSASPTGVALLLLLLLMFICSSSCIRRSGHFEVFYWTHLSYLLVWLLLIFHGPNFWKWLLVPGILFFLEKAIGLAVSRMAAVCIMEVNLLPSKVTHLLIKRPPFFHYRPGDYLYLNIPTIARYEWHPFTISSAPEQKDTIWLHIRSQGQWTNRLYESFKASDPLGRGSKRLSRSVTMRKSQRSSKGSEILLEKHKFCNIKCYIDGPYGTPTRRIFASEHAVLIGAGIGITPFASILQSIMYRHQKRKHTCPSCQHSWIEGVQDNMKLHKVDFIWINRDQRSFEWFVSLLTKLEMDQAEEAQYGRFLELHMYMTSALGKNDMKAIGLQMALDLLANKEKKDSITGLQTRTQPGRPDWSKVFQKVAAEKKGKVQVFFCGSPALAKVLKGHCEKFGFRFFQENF

Activity calls are given as the source filed them. Unless noted, how the calls were made is not given here.

Chain of Streptavidin (Streptomyces avidinii) (P22629 whole entry, looked up): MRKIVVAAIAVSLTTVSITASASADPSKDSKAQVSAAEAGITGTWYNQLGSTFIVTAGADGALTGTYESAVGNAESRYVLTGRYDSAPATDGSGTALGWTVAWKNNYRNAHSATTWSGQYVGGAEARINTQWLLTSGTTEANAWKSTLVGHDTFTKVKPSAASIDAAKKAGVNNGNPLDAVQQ
Chain of NADPH oxidase 4 (Homo sapiens) (Q9NPH5 whole entry, looked up): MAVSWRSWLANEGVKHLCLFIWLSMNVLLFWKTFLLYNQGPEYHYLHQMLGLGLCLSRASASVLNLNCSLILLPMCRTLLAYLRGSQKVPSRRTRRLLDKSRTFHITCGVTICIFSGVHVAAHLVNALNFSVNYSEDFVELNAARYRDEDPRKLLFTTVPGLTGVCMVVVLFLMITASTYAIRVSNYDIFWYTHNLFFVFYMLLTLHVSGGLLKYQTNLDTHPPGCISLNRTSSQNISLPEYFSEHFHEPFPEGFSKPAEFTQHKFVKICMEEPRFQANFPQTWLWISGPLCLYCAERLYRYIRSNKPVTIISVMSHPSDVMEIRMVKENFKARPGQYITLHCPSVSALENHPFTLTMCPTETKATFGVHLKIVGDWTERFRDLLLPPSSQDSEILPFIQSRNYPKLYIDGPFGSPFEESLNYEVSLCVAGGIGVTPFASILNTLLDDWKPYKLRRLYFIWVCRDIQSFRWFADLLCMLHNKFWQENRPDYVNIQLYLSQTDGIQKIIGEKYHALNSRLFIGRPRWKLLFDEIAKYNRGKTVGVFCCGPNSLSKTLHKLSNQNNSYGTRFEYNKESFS

Take `C=CC[C@@H](OC(=O)Nc1ccc(OC)cc1)c1ccc(O)c(F)c1`: the composite z-score is -0.115 in assay [1]; -0.716 in assay [6]; -0.106 in [7]; -0.0579 in assay [8]; 0.327 in assay [9]; 0.174 in [10]. Moreover, the composite z-score in assay [12] was determined as 0.109. The z-score in [2] is -4.67 (inactive); in assay [3], -0.933 (inactive); in assay [4] it was 2.26 (inactive); in assay [5], 10.1 (active); in assay [11], 0.111 (inactive); in assay [13], 2.93 (inactive). The z-score in [14] was -0.0384 (inactive); in assay [15], -1.12 (inactive); in assay [16], -0.113 (inactive); in assay [17], -0.386; in assay [18], -6 (inactive); in assay [19] it was -2.91 (inactive). The compound further displayed a z-score in assay [20] of -3.48.
On to `CC(C)[Si](C#CCCCC#N)(O[C@H](c1ccccc1)c1cn(Cc2ccccc2)nn1)C(C)C`, for which the composite z-score in assay [1] is 0.125; in [6] it was 0.62; in assay [7], -0.157; in assay [8] it was 0.148; in [9], 0.194; in assay [10] it was 0.531. Also, in [12], the composite z-score was -0.253. In addition, the z-score in [2] was -0.507 (inactive); in [3], -0.319 (inactive); in assay [4] it was 0.773 (inactive); in assay [5], -0.0473 (inactive); in assay [11] it was 1.99 (inactive); in [13], 1.05 (inactive). The z-score in assay [14] was 0.0907 (inactive); in [15], 0.866 (inactive); in [16] it was 0.137 (inactive); in assay [17], 0.249; in assay [18] it was -0.502 (inactive); in [19], 0.912 (inactive). The z-score in assay [20] turned out to be 0.536.
`CC(C)C[C@@H]1NC(=O)[C@@H]2C[C@H](C(=O)NCCCCCCN)[C@H](c3cccc(OCCO)c3)N2C1=O`: the composite z-score in assay [1] was 0.0254; in assay [6], 0.919; in [7], 0.747; in [8], 0.255; in [9], 1.73; in assay [10] it was 2. The composite z-score in [12] worked out at 0.393. The z-score is -0.214 (inactive) in [2]; -1.74 (inactive) in assay [3]; -0.675 (inactive) in assay [4]; 0.348 (inactive) in [5]; 0.831 (inactive) in assay [11]; 3.69 (inactive) in [13]. Further, the z-score was 0.73 (inactive) in [14]; 3.36 (inactive) in assay [15]; 0.227 (inactive) in [16]; -0.256 in assay [17]; 2.24 (inactive) in assay [18]; 1.36 (inactive) in assay [19]. The same compound registered a z-score in assay [20] of 1.99.
Consider `CCOC(=O)C[C@H]1[C@H](OC(=O)c2ccc(C(=O)c3ccccc3)cc2)[C@@H](NC(=O)C2CCCCC2)c2cc(OCCCO)ccc2N1C(=O)c1ccc2ccccc2n1`, for which the composite z-score in [1] is 0.233; in assay [6] it was 0.731; in assay [7], -0.0933; in assay [8] it was 0.772; in assay [9] it was 0.298; in [10], 0.93. For the same compound, in assay [12], the composite z-score was found to be 0.596. Also, the z-score was 0.233 (inactive) in [2]; -1.09 (inactive) in assay [3]; -0.215 (inactive) in assay [4]; -0.825 (inactive) in [5]; 1.94 (inactive) in assay [11]; 3.11 (inactive) in [13]. The z-score in assay [14] is 0.347 (inactive); in assay [15], -0.238 (inactive); in [16], 0.0872 (inactive); in [17] it was 0.0955; in [18] it was -1.62 (inactive); in assay [19], 0.402 (inactive). In assay [20], this compound gave a z-score of 0.124.
In the case of `COc1ccc(CCNC(=O)[C@@H]2c3ccccc3C(=O)N(C3CCCCC3)[C@H]2c2ccc(CO)cc2)cc1`, the composite z-score is 0.378 in assay [1]; -0.11 in assay [6]; -0.0087 in [7]; -0.78 in assay [8]; 0.767 in assay [9]; -0.0203 in assay [10]. In addition, in assay [12], the composite z-score is -0.0149. Further, the z-score in [2] was -2.93 (inactive); in assay [3], -0.0661 (inactive); in assay [4], -0.295 (inactive); in assay [5], -0.582 (inactive); in [11] it was -0.71 (inactive); in [13], 2.58 (inactive). Also, the z-score was 0.163 (inactive) in [14]; 1.71 (inactive) in [15]; 0.0567 (inactive) in assay [16]; 0.491 in [17]; -0.415 (inactive) in assay [18]; -0.546 (inactive) in [19]. This compound also showed a z-score in assay [20] of -2.31.
